Potency data for 13 compounds are collected here from PubChem BioAssay (NCATS).

Inconclusive results are not listed. Some compounds were tested as several samples or in several runs, with calls that do not always agree. The source made the active and inactive calls. The call rests on the fitted dose curve; in most records, active means well fitted inhibition curve with a large enough effect; inconclusive means small, poorly fitted or top-dose-only effect; inactive means flat fitted curve, though single readings scatter.

What all share (test): qHTS profiling for inhibitors of Plasmodium falciparum proliferation (AID 504749); further: nearly all actives have a fitted effect of over 60% in size
Conditions in all cases: P. falciparum in erythrocytes, SYBR Green DNA, 72 h; series mostly up to 28.7 µM
(In general: Quantitative high-throughput screening tests each substance at several concentrations.)

One experiment relates to AA1029. In a few lines:
(§1)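 Infected RBCs, 0.3% parasitemia/2.5% Hct final; cpd 72 h, 37 C, 5% CO2; lysis buffer with saponin/triton/SYBR Green I, o/n RT dark; FI 485/535; norm. to artemisinin (0.29 uM) and DMSO.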

The next experiment relates to AS120. In outline:
as §1

Another experiment has as its system C2A. In outline:
as §1

The subject of the next experiment is CP201. In a few lines:
as §1

A further experiment deals with CP203. In a few lines: as §1
The test system of another experiment is CP237. In a few lines: as §1
For a further experiment, the system named is CP250. In outline: as §1
Another experiment deals with CP256. In a few lines:
as §1

Another experiment has as its system CP268. In a few lines:
as §1

The test system of another experiment is CP305. In a few lines:
as §1

The next experiment concerns CP315. In outline:
as §1

The test system of a further experiment is CP325. In outline: as §1
The next experiment has as its system HB3. In a few lines: as §1
For the next experiment, the system named is JCK. In a few lines:
as §1

Another experiment relates to N140. In outline:
as §1

The next experiment deals with P94_40. In a few lines: as §1
The test system of a further experiment is PAD. In outline: as §1
For another experiment, the system named is SC27B. In outline: as §1
The test system of a further experiment is TAB113. In a few lines: as §1
Another experiment concerns DIV30. In a few lines: as §1
Potency means the concentration at half of the fitted maximal effect.

On to `COC(=O)C1C2CC3c4[nH]c5cc(OC)ccc5c4CCN3CC2CC(OC)C1OC` (configuration not stated), for which the Potency result with AA1029, with AS120, in the experiment on C2A, in the experiment with CP201, in the experiment with CP203 and with CP237 was “inactive” in each case. Also, the Potency result in the experiment with CP250, in the experiment on CP256, with CP268, in the experiment with CP305, in the experiment on CP315 and with CP325 was “inactive” in each case. The Potency result in the experiment on HB3, in the experiment on JCK, in the experiment on N140, in the experiment with P94_40, in the experiment with PAD and with SC27B was “inactive” throughout. Besides, the Potency result in the experiment with TAB113 is “inactive”.
In the case of `C=C1C(n2cnc3c(=O)[nH]c(N)nc32)C[C@H](O)[C@H]1CO` (some centres not stated), the Potency entry in the experiment with AA1029, with AS120, with C2A, in the experiment on CP201, with CP237 and with CP315 was “inactive” throughout. Besides, the Potency entry in the experiment on DIV30, in the experiment on HB3, in the experiment on JCK, in the experiment on N140, with P94_40 and in the experiment on PAD was “inactive” in each case. Further, the Potency result with SC27B and in the experiment on TAB113 was “inactive” throughout.
Turning to `CNC1=CN(O)C(c2ccccc2)=c2cc(Cl)ccc2=N1`, the Potency is 11.2 µM (active) and inactive with AS120; 4.26 µM (active) and inactive in the experiment on CP201; 4.26 µM (active) in the experiment on CP203; 4.26 µM (active) with CP268; 1.69 µM (active) in the experiment on CP305; 1.9 µM (active) with CP315. The Potency is 4.26 µM (active) and inactive in the experiment with DIV30; 5.62 µM (active) in the experiment with P94_40; 2.82 µM (active) in the experiment on TAB113. Moreover, the Potency result in the experiment on CP237, with CP256, in the experiment with HB3 and in the experiment with JCK was “inactive” throughout.
Take `CC1CCC(O)C/C1=C\C=C1/CCCC2(C)C1CCC2C(C)/C=C/C(C)C(C)C` (configuration not stated): the Potency entry in the experiment with AA1029, with AS120, in the experiment on C2A, in the experiment with CP201, with CP203 and in the experiment with CP237 was “inactive” throughout. The Potency entry in the experiment on CP250, with CP256, in the experiment with CP268, in the experiment with CP305, with CP315 and with CP325 was “inactive” throughout. Further, the Potency entry in the experiment with HB3, in the experiment with JCK, in the experiment on SC27B and with TAB113 was “inactive” throughout.
`Clc1ccc(CS[C@@H](Cn2ccnc2)c2ccc(Cl)cc2Cl)cc1`: the Potency in the experiment with AA1029 was 3.55 µM (active); in the experiment with AS120, 1.26 µM (active); in the experiment with CP203, 4.55 µM (active); in the experiment on CP237, 1.78 µM (active); in the experiment with DIV30 it was 3.22 µM (active); in the experiment with HB3, 3.98 µM (active). For the same compound, the Potency in the experiment on N140 was 1.41 µM (active); in the experiment on P94_40, 3.55 µM (active); with PAD, 3.16 µM (active); with SC27B, 2.82 µM (active).
In the case of `CCCSS/C(CCO)=C(/C)N(C=O)Cc1cnc(C)nc1N`, the Potency entry with AA1029, in the experiment on AS120, with C2A, in the experiment on CP201, with CP203 and in the experiment with CP237 was “inactive” in each case. The Potency result in the experiment on CP250, with CP256, in the experiment on CP268, in the experiment with CP305, in the experiment on CP315 and with CP325 was “inactive” each time. The Potency entry with DIV30, in the experiment with HB3, in the experiment on JCK, in the experiment with N140, in the experiment on P94_40 and in the experiment with PAD was “inactive” throughout. The Potency result in the experiment on SC27B and in the experiment with TAB113 was “inactive” each time.
As for `Cc1cc2nc3c(=O)[nH]c(=O)nc-3n(CC(O)C(O)C(O)COP(=O)(O)O)c2cc1C` (configuration not stated), the Potency entry with AA1029, with AS120, in the experiment with C2A, in the experiment on CP201, in the experiment on CP203 and in the experiment with CP237 was “inactive” in each case. The Potency entry in the experiment on CP250, in the experiment with CP256, in the experiment on CP268, in the experiment with CP305, in the experiment with CP315 and with CP325 was “inactive” throughout. Moreover, the Potency entry in the experiment on DIV30, in the experiment on HB3, in the experiment with JCK, in the experiment with N140, in the experiment with P94_40 and in the experiment with PAD was “inactive” each time. Moreover, the Potency entry in the experiment on SC27B and with TAB113 was “inactive” each time.
As to `CCC(=O)O[C@]1(C(=O)CCl)[C@@H](C)CC2C3C[C@H](F)C4=CC(=O)C=CC4(C)[C@@]3(F)C(O)CC21C` (some centres not stated), the Potency in the experiment on AA1029 is 8.91 µM (active); in the experiment on AS120, 7.94 µM (active); in the experiment with C2A it was 12.6 µM (active); with CP237, 3.55 µM (active); in the experiment on CP250, 12.6 µM (active); with CP256, 11.2 µM (active). In addition, the Potency in the experiment on CP268 is 12 µM (active); in the experiment with CP305, 12 µM (active); with CP325, 16.9 µM (active); in the experiment on DIV30, 12 µM (active); in the experiment with HB3, 12.6 µM (active); in the experiment with N140 it was 6.31 µM (active). Also, the Potency in the experiment on P94_40 is 8.91 µM (active); in the experiment with PAD, 3.98 µM (active); with SC27B it was 7.94 µM (active); with TAB113 it was 8.91 µM (active).
As for `COc1cc(/C=C2\CCC/C(=C\c3ccc(O)c(OC)c3)C2=O)ccc1O`, the Potency was 12.6 µM (active) with AA1029; 8.91 µM (active) in the experiment with AS120; 14.1 µM (active) in the experiment on CP237; 10 µM (active) with CP250; 19 µM (active) in the experiment on CP315; 8.49 µM (active) in the experiment with DIV30. The Potency is 12.6 µM (active) in the experiment on HB3; 10 µM (active) with JCK; 11.2 µM (active) in the experiment with N140; 12.6 µM (active) in the experiment with P94_40; 7.08 µM (active) in the experiment on PAD; 11.2 µM (active) with SC27B. The Potency in the experiment with TAB113 was 8.91 µM (active).
As to `CC(C)CCCC(C)C1CC(=O)C2=C3CCC4CC(O)CCC4(C)C3CCC21C` (configuration not stated), the Potency result in the experiment with AA1029, in the experiment with AS120, with C2A, in the experiment on CP201, in the experiment on CP203 and in the experiment on CP250 was “inactive” throughout. Also, the Potency entry in the experiment with CP256, in the experiment on CP268, in the experiment on CP305, with CP315, in the experiment on CP325 and in the experiment on DIV30 was “inactive” each time. Also, the Potency result with JCK, in the experiment with N140, in the experiment on P94_40, in the experiment on PAD and in the experiment on SC27B was “inactive” each time.
In the case of `C[C@@H]1CC2C3CCC4=CC(=O)C=C[C@]4(C)[C@@]3(F)[C@@H](O)C[C@]2(C)[C@@]1(O)C(=O)COC(=O)c1cccc(S(=O)(=O)O)c1` (some centres not stated), the Potency result with AA1029, with AS120, in the experiment on C2A, with CP201, with CP203 and in the experiment on CP237 was “inactive” each time. Moreover, the Potency result in the experiment on CP250, in the experiment on CP256, in the experiment with CP268, in the experiment with CP305, in the experiment with CP315 and with CP325 was “inactive” in each case. Besides, the Potency entry with DIV30, in the experiment with HB3, with JCK, in the experiment with N140, in the experiment with P94_40 and with PAD was “inactive” each time. The Potency result with SC27B and with TAB113 was “inactive” in each case.
As for `C[C@]12CC[C@@H]3c4ccc(O)cc4C[C@@H](CCCCCCCCCS(=O)CCCC(F)(F)C(F)(F)F)C3[C@@H]1CC[C@@H]2O` (some centres not stated), the Potency in the experiment with AA1029 is 7.08 µM (active); in the experiment on AS120, 2.51 µM (active); in the experiment on C2A it was 10 µM (active); in the experiment on CP237, 5.01 µM (active); with CP305, 10.7 µM (active); in the experiment with DIV30 it was 3.79 µM (active). Besides, the Potency in the experiment on HB3 is 5.01 µM (active); in the experiment on JCK it was 17.8 µM (active); with N140, 2.24 µM (active); in the experiment with P94_40 it was 5.62 µM (active); in the experiment with PAD it was 3.98 µM (active); in the experiment on SC27B it was 2.82 µM (active). Further, the Potency in the experiment on TAB113 is 4.47 µM (active). Also, the Potency entry in the experiment on CP315 is “inactive”.
In the case of `CC1CN(c2c(F)c(N)c3c(=O)c(C(=O)O)cn(C4CC4)c3c2F)CC(C)N1` (configuration not stated), the Potency result with AA1029, in the experiment on AS120, in the experiment on C2A, in the experiment on CP201, in the experiment with CP203 and in the experiment with CP237 was “inactive” each time. For the same compound, the Potency entry in the experiment with CP250, in the experiment with CP256, in the experiment with CP268, in the experiment on CP305, with CP315 and in the experiment on CP325 was “inactive” throughout. Also, the Potency entry in the experiment on DIV30, with HB3, in the experiment on JCK, in the experiment with N140, in the experiment with P94_40 and in the experiment on PAD was “inactive” throughout. Further, the Potency result with SC27B and in the experiment with TAB113 was “inactive” throughout.
